Compound activity as filed in PubChem.
Rows were chosen to be rich in hits. Some 3.4% of all compounds tested hit in one or more screens of this group.
RE007 growth inh: less growth of the S. pombe RE007 Vpr strain | S. pombe RE007 Vpr strain, BacTiter-Glo ATP luminescence, 24 h | Potency, µM (doses to about 92.2 µM), without a hit: at the top dose activity change, negative = less growth, usual class: inhibitors | 360,000 compounds, 0.21% hits | AID 651644; active = well fitted falling curve with a large enough effect; inconclusive = small, poorly fitted or top-dose-only effect; inactive = no such curve, though single readings can be large or run the other way; also: nearly all actives have a fitted effect of over 50% in size
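Fission yeast strain RE007, carrying one chromosomally integrated HIV-1 vpr copy, was seeded at OD 0.01 in PMG+AL medium with 23 nL pinned compound. After 24 h at 30 °C and 99% humidity, viability was read by BacTiter-Glo luminescence.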
FBPA Giardia inh: blocks Giardia fructose-bisphosphate aldolase activity; AID 2451; Potency, µM (series often up to 59.6 µM), for inactives: top-dose activity, negative = inhibition, hits mostly inhibitors; 290,000 compounds, 0.71% hits; A8B2U2; purified Giardia FBPA; also: nearly all actives have a fitted effect of over 55% in size
Target sequence (A8B2U2 whole entry, looked up): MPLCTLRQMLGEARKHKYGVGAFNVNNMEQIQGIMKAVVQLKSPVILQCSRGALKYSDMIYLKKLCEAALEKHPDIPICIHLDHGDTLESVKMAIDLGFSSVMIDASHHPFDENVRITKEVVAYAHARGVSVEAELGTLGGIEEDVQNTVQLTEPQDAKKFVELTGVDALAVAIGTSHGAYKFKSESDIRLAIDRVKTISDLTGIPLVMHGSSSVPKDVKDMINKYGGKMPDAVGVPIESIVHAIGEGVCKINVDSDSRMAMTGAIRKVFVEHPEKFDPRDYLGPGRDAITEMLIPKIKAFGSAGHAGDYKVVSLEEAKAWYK
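Giardia FBPA (40 nM reagent) was preincubated 10 min at RT with compound (up to 57.5 uM final), then substrate plus GAPDH/TPI/NAD/arsenate coupling system with diaphorase/resazurin was added; resorufin fluorescence (525/598 nm) was read after 20 min.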
AmpC inh no detg: inhibitors of E. coli AmpC beta-lactamase without detergent; AID 485341; 330,000 compounds, 0.52% hits; P00811; AmpC nitrocefin hydrolysis, absorbance 480 nm, 0.0001% Triton; Potency, µM (titrated, usually from 57.1 µM), inactives show at the top dose activity change, negative = inhibition, most hits filed as inhibitors;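 also: plate controls were no compound for no effect and no enzyme for full effect; nearly all actives have a fitted effect of over 20% in size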
Target sequence (P00811 whole entry, looked up): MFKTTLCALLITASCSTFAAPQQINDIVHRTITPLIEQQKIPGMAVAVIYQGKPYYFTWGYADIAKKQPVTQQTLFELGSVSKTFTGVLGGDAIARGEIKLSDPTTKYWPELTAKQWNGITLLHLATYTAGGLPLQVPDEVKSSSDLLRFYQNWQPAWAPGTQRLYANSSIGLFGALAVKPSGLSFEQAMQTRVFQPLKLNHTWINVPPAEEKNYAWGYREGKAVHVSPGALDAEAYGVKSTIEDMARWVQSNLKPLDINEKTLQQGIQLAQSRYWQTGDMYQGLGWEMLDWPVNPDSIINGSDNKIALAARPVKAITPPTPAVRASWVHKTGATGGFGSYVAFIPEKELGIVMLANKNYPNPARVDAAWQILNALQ
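20 mM phosphate pH 7.0 + 0.01% (detergent screen) or 0.0001% Triton X-100; 5.3 nM AmpC reagent; cpd preinc 15 min RT; nitrocefin (800 uM stock) to start; A480 q20 s × 4 min; Activity was normalised to no-enzyme and no-compound control wells.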
AmpC detergent: inhibitors of E. coli AmpC beta-lactamase with detergent. P00811. Potency, µM (top dose mostly 114 µM), without a hit: at the top dose activity change, negative = inhibition, actives largely listed as inhibitors. AmpC hydrolysis of nitrocefin, absorbance 480 nm, 0.01% Triton. 370,000 compounds, 0.041% hits;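 also: 0% = no-compound wells and -100% = no-enzyme wells; nearly all actives have a fitted effect of over 25% in size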
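20 mM phosphate pH 7.0 + 0.01% (detergent screen) or 0.0001% Triton X-100; 5.3 nM AmpC reagent; cpd preinc 15 min RT; nitrocefin (800 uM stock) to start; A480 q20 s × 4 min; Activity was normalised to no-enzyme and no-compound control wells.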
Sm TGR inh: S. mansoni TGR enzyme inhibition. 360,000 compounds, 3% hits. purified TGR, DTNB reduction, TNB absorbance 405 nm. Q962Y6. Potency, µM (highest dose often 114 µM), for inactives: at the highest dose activity change, negative = inhibition, most hits filed as inhibitors; also: nearly all actives have a fitted effect of over 60% in size
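TGR 20 nM + NADPH 100 uM (dispensed conc.), cpd preinc 15 min RT; start with NADPH (500 uM addition) then DTNB (15 mM addition). Kinetic TNB absorbance, 405 nm filter. Four-parameter Hill fit across titration.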
* hit, by the source's call; ? = inconclusive; nt = no result shown; [ ] = remark or other dose. Unless noted, calls follow the shape of the dose curve; as a rule, active = well fitted curve in the direction sought with a large enough effect; inconclusive = small, poorly fitted or top-dose-only effect, or another doubt; inactive = no such curve, though single readings can be large; an effect the other way counts as inactive or inconclusive. Unless noted, % is scaled to controls: 0 for no effect and ±100 for the full control effect; potency is read from the fitted curve at half-maximal effect.

SMILES	RE007 growth inh	FBPA Giardia inh	AmpC inh no detg	AmpC detergent	Sm TGR inh
COc1ccccc1CN(CC(=O)NCc1ccco1)C(=O)CNS(=O)(=O)c1ccc(C)cc1	48.4%	5.6%	-17.0%	-0.7%	28.2µM*
O=C(NNC(=O)c1cc2ccccc2cc1O)Nc1ccccc1F	-1.1%	5.3%	17.8µM*	-3.3%	-26.5%
O=C(OCn1ncc(Cl)c(Cl)c1=O)c1ccccc1Cl	44.7µM*	4.2%	-19.7%	?	7.08µM*
COc1ccc(OCC#CCN2CCCCCC2)cc1	-16.9%	?	-12.2%	?	?
CCNS(=O)(=O)c1ccc(NC(=O)Nc2cc(C)ccc2OC)cc1	-2.3%	-8.4%	11.2µM*	2.0%	1.3%
Cc1nnc(N=c2ssnc2Cl)o1	17.3%	nt	-9.3%	2.7%	28.2µM*
CCC(=O)N1CCc2cc(S(=O)(=O)NCCC(=O)NCc3ccc(F)cc3)ccc21	-3.4%	-5.4%	-5.7%	-0.7%	1.6%
OCc1ccnc2c(O)cccc12	4.2%	-7.4%[12.9 µM]	2.5%	-13.4%	14.1µM*
COC(=O)CN1C(=O)[C@H]2[C@@H](c3ccc(C)o3)N3C(=O)CN(Cc4ccccc4)C(=O)[C@@]3(C)[C@H]2C1=O	2.5%	-2.2%	47.9%	3.0%	22.4µM*
Cc1ccc(S(=O)(=O)CNC(=S)c2cccc(C)c2)cc1	12.4%	-15.4%	-24.0%	-0.5%	3.55µM*
COC(=O)CCC(=O)OC1(C)C(=O)C2=CN(CCCCO)C(c3ccc(OC)cc3)=CC2=C(Br)C1=O (stereo not given)	nt	5.01µM*	168.3%	-16.0%	44.7µM*
O=C1N(Cc2cccc(Cl)c2)C[C@@H]2C[C@@H](c3ccccn3)N3CCC[C@@]123	-1.9%	-7.0%	60.9%	7.2%	10µM*
COCCN(C(=O)CSc1nc2ccc(C)cc2[nH]1)c1c(N)n(Cc2ccccc2)c(=O)[nH]c1=O	3.5%	-0.3%	-22.6%	0.6%	-4.7%
CCn1ccnc1[C@@H]1C[C@H]2CN(Cc3cccc(Cl)c3)C(=O)[C@]23CCCN13	10.4%	5.1%	22.0%	5.3%	1.3%
CC1CCCCN1Cc1ccc(-c2nn[nH]n2)cc1 (stereo not given)	14.8%	-4.8%	-12.9%	-0.3%	0.3%
CC(=O)NCCCC(=O)NNC1CC(=O)N(c2cccc(Cl)c2)C1=O (stereo not given)	?	4.2%	-27.1%	5.7%	11.2µM*
CC1CC(C)CN(C(=O)COC(=O)c2cc3ccccc3oc2=O)C1 (stereo not given)	22.0%	nt	-9.2%	nt	nt
CCOC(=O)c1ccc(-n2c(CN3CCOCC3)nc3ccc([N+](=O)[O-])cc3c2=O)cc1	4.9%	0.4%	-16.2%	2.1%	-21.7%
COc1cccc(OC)c1C(=O)NNC(=O)c1cccnc1	6.3%	4.2%	-9.2%	-5.8%	0.6%
O=C(O)/C=C/C(=O)NC1CCCCCCCCCCC1	3.2%	26.6%	-5.3%	6.4%	11.0%
CC1(N2CCCCC2)CC2(O)C(=[N+]1[O-])CCC/C2=N\O (stereo not given)	-4.5%	-25.4%	-21.2%	-12.3%	50.1µM*
COc1cc(/C=C/C(=O)c2ccc([N+](=O)[O-])o2)ccc1O	12.6µM*	nt	-11.1%	-4.2%	3.16µM*
O=C(COC(=O)/C=C/c1ccc(Br)o1)NC1CCCCC1	0.6%	nt	-24.0%	-10.8%	12.6µM*
Cc1cccc(/C=N/NC(=O)c2ccc3c(c2)OCCO3)c1O	nt	nt	-28.4%	-1.4%	1.5%
O=C1CSC(=S)N1/N=C/c1cc(Br)c(O)c(Br)c1	4.7%	-28.0%	?	?	20µM*
SMILES	RE007 growth inh	FBPA Giardia inh	AmpC inh no detg	AmpC detergent	Sm TGR inh
O=C(Cn1cnc(Cl)c1Cl)c1ccc(F)cc1	-23.9%	7.0%	-16.0%	-8.1%	4.3%
Cc1cc(C)cc(NC(=O)C(=O)NCC2CCCO2)c1 (stereo not given)	-4.2%	2.3%	19.1%	2.7%	nt
Cc1[nH]c2ccc(-c3n[nH]c(=S)n3Cc3ccccc3)cc2c1C	-3.9%	8.1%	11.2µM*	-1.1%	4.6%
Cc1cc(O)c(C(c2ccccc2)N2CCC(C)CC2)c(=O)n1Cc1ccco1 (stereo not given)	nt	nt	nt	-5.5%	28.2µM*
O=C(CCS(=O)(=O)c1ccc(Cl)cc1)Nc1ccccc1Br	-10.4%	-3.7%	-21.1%	-8.4%	5.4%
C=C1C(=O)O[C@H]2[C@H]1[C@@H](O)CC(=C)[C@@H]1CC(=O)[C@@H](C)[C@H]21	3.4%	-4.3%	-17.0%	?	22.4µM*
O=C(NC(=S)Nc1ccc(S(=O)(=O)N2CCCCCC2)cc1)c1cccs1	7.2%	-11.1%	-41.0%	-15.2%	?
O=C1NC(=S)S/C1=C\c1ccc(SCc2ccccc2)o1	-10.5%	17.4%	-41.2%	-20.2%	?
O=C(Nc1ccc2nc[nH]c2c1)c1ccco1	2.2%	-6.1%	-12.7%	1.4%	0.1%
CCN1C(=O)CC(N2CCC(Nc3ccc(OC)cc3)CC2)C1=O (stereo not given)	-26.3%	-19.3%	-16.0%	-0.1%	-20.3%
Cc1ccc2nc(N(Cc3cccnc3)C(=O)CCS(=O)(=O)c3ccccc3)sc2c1	nt	nt	nt	-1.0%	?
CCOC(=O)C1CCCN(C(=O)CNS(=O)(=O)c2ccc(Br)s2)C1 (stereo not given)	-3.2%	3.1%	-4.0%	-10.7%	-6.3%
Cc1ccc(N/N=C/c2c(C)c(C#N)c(=O)n(C)c2O)cc1C	-6.5%	12.6µM*	9.4%	-7.5%	nt
C=CCN(CC=C)S(=O)(=O)c1ccc(NC(=S)NC(=O)c2ccco2)cc1	-3.9%	-29.1%	35.5µM*	-13.0%	?
C/C=C\C=C/C(=O)Nc1cccc(C2=NOC3(C2)C[C@@H](C(N)=O)N(C(=O)c2ccccc2)C3)c1 (stereo not given in full)	nt	-17.5%	93.1%	-0.6%	3.16µM*
Cc1ccc(/C=C/C(=O)c2ccccc(=O)c2O)cc1C	?	?	-32.9%	?	31.6µM*
CCCCn1nnnc1C1(C)CCC(=O)N1Cc1cccc(F)c1 (stereo not given)	2.1%	nt	nt	nt	nt
FC(F)(F)c1cccc(NC(=S)Nc2cccc(NC(=S)Nc3cccc(C(F)(F)F)c3)n2)c1	-15.6%	-4.0%	7.94µM*	-1.4%	-18.4%
Cc1ccc(C2C=C(c3ccccc3)Nc3ncnn32)cc1 (stereo not given)	3.1%	nt	nt	nt	nt
Cc1c(C(=O)OCCOC(C)C)[nH]c2c1C(=O)CC(c1ccco1)C2 (stereo not given)	-8.2%	-10.3%	-45.9%	-4.3%	?
COC(=O)c1cccc(NC(=O)c2onc3c2CCCC3)c1	?	-0.6%	-23.4%	-7.0%	-7.8%
CCCN(CC1CC1)S(=O)(=O)c1ccc(S(N)(=O)=O)cc1	3.8%	4.2%	0.501µM*	?	-3.0%
C=C(C)C1CC=C(C)/C(=N/NC(=O)c2ccccc2[N+](=O)[O-])C1 (stereo not given)	-21.2%	0.1%	15.8µM*	5.0%	3.1%
O=C1C2CC=CCC2C(=O)N1c1n[nH]c(-c2ccccc2)n1 (stereo not given)	-1.3%	-18.1%	-8.8%	-1.6%	3.7%
COCCn1c(C)cc(O)c(C(c2ccc(C)cc2)N2CCCCC2)c1=O (stereo not given)	nt	nt	nt	15.1%	8.91µM*
NC(=O)c1cccc2ccccc12	4.7%	4.1%	-8.6%	-5.9%	-6.8%
Cc1cccc[n+]1C1C(c2ccccc2)C(C#N)=C(C(=C=[N-])C#N)NC1(O)C1CC1 (stereo not given)	-23.7%	?	-31.0%	-0.6%	5.62µM*
